{"source": "PubChem BioAssay AID504862", "about": "(Sanford-Burnham Center for Chemical Genomics, 2011)", "note": "This is one part of the list. A number with no mark means an inactive call. The source made the active and inactive calls.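 How the source made its calls: active means average inhibition reaching 50% or more with the compound at 20 µM; inactive means the rest.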", "data": [{"system": "diaphorase (Clostridium kluyveri)", "test": "diaphorase inhibitors and chemical oxidizers, confirmation, counter-screen for P. falciparum G6PD inhibitor project, biochemical, fluorescence intensity, 10 µM NADPH (AID 504862);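 further: resorufin red fluorescence formed as diaphorase reduces resazurin using NADPH; 0% = DMSO with enzyme and 100% = DMSO without enzyme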", "settings": "diaphorase-coupled resazurin reduction, NADPH 10 uM, at 20 µM, stronger effect = higher value", "values": [{"smiles": "Cc1ccnc(-n2sc3ccccc3c2=O)n1", "inhibition": "-36%"}, {"smiles": "O=C(Nc1nc(-c2ccncc2)cs1)C1COc2ccccc2O1", "note": "(stereo unspecified)", "inhibition": "-37.4%"}, {"smiles": "COc1ccc(OCc2nnc3n2N=C(c2ccccc2)C(CC(=O)O)S3)cc1", "note": "(stereo unspecified)", "inhibition": "-3.99%"}, {"smiles": "CCOc1ccccc1/C=N/NC(=O)CNC(=O)COc1ccccc1", "inhibition": "96.9% (active)"}, {"smiles": "COc1ccc(CCn2c(NN=C3CCCC3)nc3c2c(=O)[nH]c(=O)n3C)cc1", "inhibition": "7.63%"}, {"smiles": "OCCN1CCN(C(=S)c2ccc(-c3ccccc3)cc2)CC1", "inhibition": "-9.62%"}, {"smiles": "COc1cccc(C(=O)Nc2nnc(S(=O)(=O)N3CCOCC3)s2)c1", "inhibition": "69.5% (active)"}, {"smiles": "O=C1/C(=C\\c2ccc([N+](=O)[O-])cc2)CS(=O)(=O)C/C1=C/c1ccc([N+](=O)[O-])cc1", "inhibition": "-19.8%"}, {"smiles": "O=C(Nc1nnc(S(=O)(=O)N2CCCCCC2)s1)c1cccc(Br)c1", "inhibition": "52.1% (active)"}, {"smiles": "COc1cccc(C(=O)Nc2nnc(S(=O)(=O)N3CCCCC3)s2)c1", "inhibition": "72.7% (active)"}, {"smiles": "CCN1CCCC1CNC(=O)c1ccc2c(c1)NC(=O)/C(=C\\c1ccccc1F)S2", "note": "(stereo unspecified)", "inhibition": "-2.12%"}, {"smiles": "O=C(CN1CCN(c2ccc(O)cc2)CC1)Nc1cc(S(=O)(=O)N2CCOCC2)ccc1Cl", "inhibition": "-6.79%"}, {"smiles": "O=c1[nH]c2ccccc2n2c(-c3ccccc3)nnc12", "inhibition": "37.2%"}, {"smiles": "COc1ccc(CC(=O)NCC(=O)N/N=C/c2cc(Br)ccc2OC)cc1", "inhibition": "87.8% (active)"}, {"smiles": "CC(C)(C)NC(=O)COc1ccc(CNc2ccc3[nH]c(=O)[nH]c3c2)cc1", "inhibition": "27.4%"}, {"smiles": "Cc1cccc(C(=O)Nc2nnc(S(=O)(=O)N3CCCCCC3)s2)c1", "inhibition": "46.7%"}, {"smiles": "Cc1ccc(NC(=O)Cn2sc3ccccc3c2=O)cc1", "inhibition": "0.47%"}, {"smiles": "O=C(Nc1nnc(S(=O)(=O)N2CCOCC2)s1)c1cccc(Br)c1", "inhibition": "56.5% (active)"}, {"smiles": "CCN(CC)c1ccc2oc(=O)c(C)nc2c1", "inhibition": "87.7% (active)"}, {"smiles": "COc1c(O)ccc2c1CN1CCc3cc4c(cc3C1C2)OCO4", "note": "(stereo unspecified)", "inhibition": "12.4%"}, {"smiles": "C=CCc1ccccc1OCC(=O)N/N=C/c1ccccc1OCC", "inhibition": "43.3%"}, {"smiles": "Cn1c(-c2sccc2OCc2cccc(C(F)(F)F)c2)n[nH]c1=S", "inhibition": "4.08%"}, {"smiles": "O=C1C=CC(=O)N1c1ccc(N2CCCCC2)cc1", "inhibition": "-20%"}, {"smiles": "CCSc1nnc(NC(=O)c2ccc(C)cc2)s1", "inhibition": "61.9% (active)"}, {"smiles": "Cc1ccc(/C=C/C(=O)Nc2ccc([N+](=O)[O-])c(NC(=O)/C=C/c3ccc(C)o3)c2)o1", "inhibition": "-11.9%"}, {"smiles": "CCOC(=O)C1=C(c2ccc(OC)cc2)C(=O)c2ccccc2C1=O", "inhibition": "84.4% (active)"}, {"smiles": "c1ccc(-c2cn3c(n2)CCc2ccc4cccnc4c2-3)cc1", "inhibition": "10.4%"}, {"smiles": "COc1cccc(C(=O)Nc2nnc(S(=O)(=O)N(C)c3ccccc3)s2)c1", "inhibition": "89.1% (active)"}, {"smiles": "O=C(NC1=CC(=O)c2ccccc2C1=O)c1ccccc1", "inhibition": "48.7%"}, {"smiles": "COc1ccc2c(c1)c(=Cc1ccc(N(C)C)cc1)c1cc(-c3ccccc3)[n+](C)n12", "inhibition": "17.5%"}, {"smiles": "O=[N+]([O-])c1c(NCCO)cc(Sc2nc3ccccc3s2)c2nonc12", "inhibition": "-9.49%"}]}]}
